# Measurements: ChEMBL document CHEMBL3988442, “University of Dundee, Small-Polar-MMV Screening Library” (2021)
# Target: T1, Arginase-2, mitochondrial (Homo sapiens) (UniProt P78540)
# T1 sequence (whole entry): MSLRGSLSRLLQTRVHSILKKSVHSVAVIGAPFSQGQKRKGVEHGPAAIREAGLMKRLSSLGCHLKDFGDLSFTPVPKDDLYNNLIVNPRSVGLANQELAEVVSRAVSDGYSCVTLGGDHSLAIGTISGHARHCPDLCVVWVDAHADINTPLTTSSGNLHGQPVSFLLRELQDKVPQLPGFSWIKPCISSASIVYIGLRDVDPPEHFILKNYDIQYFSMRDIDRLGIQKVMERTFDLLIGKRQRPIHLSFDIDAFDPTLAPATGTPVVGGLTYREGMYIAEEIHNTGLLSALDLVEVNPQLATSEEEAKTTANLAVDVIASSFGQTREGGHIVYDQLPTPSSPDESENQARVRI
# Test: in vitro enzyme assay to detect the production of urea directly proportional to the activity of Arginase II
# Assay type: functional
# Parameters: scale not given: in the data most compounds retested in dose-response had high values
# Settings: 33.3 µM
row,SMILES,Percent Effect
1,CC(=O)N1CCCC(Cc2cncc(Br)c2)CC1 (stereo not given),-2.09%
2,COc1ccc(C(CNC(=O)Nc2cn[nH]c2)N2CCOCC2)cc1 (stereo not given),1.05%
3,Cc1cn2c(n1)CCC(NC(=O)c1ccc(CS(C)(=O)=O)cc1)C2 (stereo not given),-3.06%
4,Cc1cc(NC(=O)NCc2ccccc2OC(F)F)n(C)n1,4.09%
5,CN(C)CCNC(=O)CNC(=O)N1CCc2c([nH]c3ccc(Cl)cc23)C1,-9.33%
6,CN(Cc1cscn1)C1CCCN(Cc2noc(C3CC3)n2)C1 (stereo not given),0.36%
7,Nc1nc2c(c(=O)[nH]1)CCN(C(=O)c1cccc3nccnc13)C2,-12.4%
8,Cc1cccc(CNC(CN2CCN(C)CC2)c2ccccc2)c1 (stereo not given),29.5%
9,CS(=O)(=O)N1CCCCCC1C1CCN(c2ncccc2C#N)CC1 (stereo not given),0%
10,Cc1cccc(C(=O)NCCCN2CCN(c3ccccc3)CC2)c1,5.81%
11,CCOc1ccc(-c2ccnc(CC)n2)cc1C(=O)O,-0.476%
12,CS(=O)(=O)N1CCc2c(cccc2NC(=O)CC(F)(F)F)C1,0%
13,COc1ccccc1Oc1ncccc1CNC(=O)C(C)N1CCCC1 (stereo not given),50.3%
14,CCOc1ccnc(N2CCN(C(=O)c3cccnc3O)CC2)n1,4.56%
15,CC(C)c1nn(C)c(Cl)c1CNCc1ccc2c(c1)OCCO2,-5.04%
16,CC(C)COC(C)C(=O)NCc1cc(F)cc(F)c1 (stereo not given),2.32%
17,Cc1nc(CN2CCOC(CNc3cccnn3)C2)cs1 (stereo not given),-2.81%
18,CCS(=O)(=O)N1CCC(c2nnc(Cn3cccn3)n2C2CC2)CC1,3.97%
19,OC[C@H]1CC[C@]2(CC1)CN(Cc1ccccn1)Cc1ccccc1O2,1.16%
20,O=C(Cc1cccc(F)c1)N1CCCCC1c1ccn2ccnc2n1 (stereo not given),-4.41%

row,SMILES,Percent Effect
1,NC(=O)Nc1cccc(Oc2ccccn2)c1,-7.1%
2,CC(c1cccnc1)N(C)Cc1csc(-c2ccccn2)n1 (stereo not given),3.64%
3,c1cnnc(NCC2CN(Cc3cccc4c3OCCO4)CCO2)c1 (stereo not given),-2.13%
4,COc1cccc(COCC(=O)N2CCCC(n3ccnc3)C2)c1 (stereo not given),0.802%
5,CC(C)C(=O)N1CCN(C(=O)c2cc(C(C)C)on2)[C@H]2CS(=O)(=O)C[C@H]21,7.06%
6,CC(NC(=O)NCCN1CCCCCC1=O)c1nncn1C (stereo not given),-3.51%
7,CN1N=C(C(=O)NCc2ccc3c(c2)CCCN3C)CCC1=O,0.215%
8,O=C(O)c1coc(COc2cccc(F)c2)n1,19.6%
9,Cn1cccc1C(=O)N1CCC2(CC1)CN(c1ccccn1)CCO2,-55.2%
10,Cc1nc2c(c(C)c1CC(=O)Nc1ccc(Cl)cc1)c(=O)[nH]n2C,6.77%
11,COCCC(=O)N1C[C@@H]2COC[C@]2(COCc2cccnc2)C1,12.3%
12,O=C(NC1CC1)[C@@H]1CCO[C@@H]2CCN(Cc3ccsc3)C[C@H]21,3.5%
13,Cn1cccc1C(=O)N[C@@H]1CN(CC2CC2)[C@@H]2COC[C@@H]21,-54.7%
14,O=C(c1cc(F)ccc1F)C1CCN(C(=O)c2cccnc2O)CC1,0.21%
15,CC(C)=CCN1CCOC(Cn2nc(C)cc2C)C1 (stereo not given),-1.92%
16,CCOc1cccc(CNc2ccccc2C(=O)OC)c1O,-10.7%
17,Cc1ccc(C(=O)N2CCC3(CC2)NC(=O)CC3c2ccccc2)cn1 (stereo not given),-48.6%
18,Cc1nnc2n1CCN(C(=O)c1cc(C)n(-c3ccccn3)c1C)C2,3.6%
19,Cc1cccc(-n2cc(C(=O)N3CCCC(n4ccnc4)C3)nn2)c1 (stereo not given),-3.16%
20,O=C1CCCN1Cc1ncn2c1CN(C(=O)c1cccc(F)c1)CCC2,20.6%
